An excerpt weighted towards active compounds, which were near 1.2% of everything screened.
GSH fluor = GSH bead compound fluorescence profile; GSH beads flow cytometry, compound fluorescence 488/530 nm; active compounds read high; fluorescence (KMESF) at 10 µM; 190,000 tested, 0.25% active; AID 1776; in the data active = fluorescence above about 89;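 note: glutathione beads carrying GST-tagged Bcl family fusion proteins plus one bare bead set; values are compound well signal with DMSO vehicle wells as background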
RGS7-Gao = human RGS7-Galphao interaction regulation; binding response (% of control), % at 10 µM; Multiplexed bead flow cytometry, RGS7-Galphao binding; actives lie on both sides; P09471; 220,000 tested, 0.35% active; AID 1439; in the data active = binding response below about 49% or above about 150%; inconclusive = no clear call, values can overlap the other calls; inactive = in between;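 note: fluorescent Galphao held in activated GDP-AlF4 state binding bead-coupled RGS7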
Target sequence (P09471 whole entry, looked up): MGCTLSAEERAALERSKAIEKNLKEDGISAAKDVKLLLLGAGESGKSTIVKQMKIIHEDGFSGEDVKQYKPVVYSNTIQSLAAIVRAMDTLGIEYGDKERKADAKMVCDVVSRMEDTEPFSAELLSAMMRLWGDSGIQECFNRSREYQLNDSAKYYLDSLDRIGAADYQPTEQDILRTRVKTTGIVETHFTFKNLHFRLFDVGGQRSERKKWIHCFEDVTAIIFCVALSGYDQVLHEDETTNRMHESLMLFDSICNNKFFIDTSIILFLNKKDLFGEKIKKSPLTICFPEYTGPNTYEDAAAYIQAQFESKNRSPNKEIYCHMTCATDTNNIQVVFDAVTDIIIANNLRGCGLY
RGS8-Gao = human RGS8-Galphao interaction regulation; 220,000 tested, 0.34% active; multiplexed bead flow cytometry, RGS8-Galphao binding; actives lie on both sides; response (percent of control binding), % at 10 µM; in the data active = response below about 60% or above about 140%; inactive = in between;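 note: Galphao activated as the GDP aluminium fluoride complex binding bead-coupled RGS8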
Avidin fluor = compound fluoresces at 488/530 nm on avidin beads. compound fluorescence 488/530 nm, flow cytometry; active compounds read high. fluorescence (KMESF) at 10 µM. 220,000 tested, 0.38% active; in the data active = fluorescence above about 47
RGS4-Gao reg = modulates binding of RGS4 to human Galphao; P09471; Multiplexed bead flow cytometry; actives lie on both sides; binding response (% of control), % at 10 µM; 220,000 tested, 0.33% active; in the data active = binding response below about 49% or above about 150%; inactive = in between;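 note: fluorescent Galphao activated with aluminum fluoride binding bead-coupled RGS4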
RGS16-Gao = RGS16-Galphao interaction regulator (human); bead-based flow cytometry RGS16-Galphao binding, fluorescence; actives lie on both sides; binding response (% of control), % at 10 µM; AID 1441; 220,000 tested, 0.38% active;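 note: Galphao activated by GDP with aluminum fluoride before binding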
RGS4-Gao HTS = RGS4-Galphao interaction regulator (human); RGS4–Galpha-o binding response, % at 10 µM; multiplexed bead flow cytometry, RGS–Galpha-o binding; 1,600 tested, 99% active; shares compounds with RGS16-Gao;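 note: fluorescently labeled Galpha-o bound to GDP with aluminium fluoride binding biotinylated RGS beads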
Target sequence (P09471 whole entry, looked up): as above
Target sequence (P49798 whole entry, looked up): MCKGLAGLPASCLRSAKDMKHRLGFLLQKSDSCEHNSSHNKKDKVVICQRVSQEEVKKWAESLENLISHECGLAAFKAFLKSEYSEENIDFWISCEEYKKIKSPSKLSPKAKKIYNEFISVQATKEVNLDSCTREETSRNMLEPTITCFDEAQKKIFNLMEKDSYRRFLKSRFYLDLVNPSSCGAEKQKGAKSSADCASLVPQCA
Avidin counter = biotin-avidin bead binding disruption counter-screen; shares compounds with RGS16-Gao; streptavidin beads, fluorescein-biotin binding, flow cytometry; 1,700 tested, under 10 active; inhibition, % at 10 µM; AID 1783;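 active = inhibition above 50%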;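 note: median green fluorescence of gated singlet beads compared with DMSO control wells; 0% = DMSO wells and 100% = complete loss of bead fluorescence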
RGS8-Gao single = confirmation of regulators of human RGS8-Galphao interaction; shares compounds with RGS16-Gao; binding response (% of control), % at 10 µM; 1,700 tested, 3% active; bead-based flow cytometry RGS8-Galphao binding, fluorescence; actives lie on both sides; in the data active = binding response below about 72% or above about 130%; inactive = in between;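 note: Galphao activated as GDP AlF4 complex before binding bead RGS8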
RGS7-Gao single = RGS7-Galphao interaction regulation, single point confirmation; shares compounds with RGS16-Gao; bead-based flow cytometry RGS7-Galphao binding; actives lie on both sides; response (percent of control binding), % at 10 µM; 1,700 tested, 7.8% active; in the data active = response below about 75% or above about 130%; inactive = in between;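 note: fluorescent Galphao activated with GDP and aluminum fluoride binding bead-coupled RGS7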
RGS16-Gao single = confirmation of regulators of human RGS16-Galphao interaction. AID 1838. bead-based flow cytometry, RGS16-Galphao binding; actives lie on both sides. response (% of control binding), % at 10 µM. shares compounds with RGS16-Gao. 1,700 tested, 4% active; in the data active = response below about 74% or above about 130%; inactive = in between;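 note: Galphao activated as the GDP aluminium fluoride complex binding bead-coupled RGS16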
RGS4-Gao confirm = RGS4-Galphao interaction regulation, single point confirmation | binding response (% of control), % at 10 µM | RGS4-Galphao binding, multiplexed bead flow cytometry; actives lie on both sides | 1,700 tested, 4% active | shares compounds with RGS16-Gao | AID 1840; in the data active = binding response below about 74% or above about 130%; inactive = in between
RGS19-Gao conf = confirmation of regulators of human RGS19-Galphao interaction; shares compounds with RGS16-Gao; response (percent of control binding), % at 10 µM; bead-based flow cytometry RGS19-Galphao binding; actives lie on both sides; AID 1841; 1,700 tested, 5% active; in the data active = response below about 50% or above about 160%; inactive = in between;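 note: 100% = no compound control and 0% = blank background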
An asterisk follows results filed as active; i = inactive; ? = inconclusive; . = no result shown; [ ] = dose if it differs, or a comment. Unless noted, the rule behind the calls is not given here.

SMILES	GSH fluor	RGS7-Gao	RGS8-Gao	Avidin fluor	RGS4-Gao reg	RGS16-Gao	RGS4-Gao HTS	Avidin counter	RGS8-Gao single	RGS7-Gao single	RGS16-Gao single	RGS4-Gao confirm	RGS19-Gao conf
COCCNc1ccnc2c(Cl)cccc12	26	104	96	4	99	77	.	.	.	.	.	.	.
CC(C)NS(=O)(=O)c1ccc(OCC(=O)Nc2ccc3c(c2)OCO3)cc1	12	31*	39*	6	38*	33	.	-2	99	96	99	97	92
O=C(COC(=O)Cc1cccc(C(F)(F)F)c1)NC1CC1	14	12*	12*	0	16*	6.5*	.	0	105	104	106	105	116
CC1CCN(C(=O)c2ccc(NS(C)(=O)=O)cc2)CC1	48	.	.	.	.	.	.	1	101	104	101	102	88
O=C(O[C@@H]1Cc2c(O)cc(O)cc2O[C@@H]1c1cc(O)c(O)c(O)c1)c1cc(O)c(O)c(O)c1	67	32*	56*	2	48*	56	.	.	.	.	.	.	.
COC(=O)CC1C(=O)NCCN1C(=O)Nc1ccc(Cl)c(Cl)c1 (centres undefined)	15	.	.	23	104	.	.	-1	102	99	99	102	87
CSCC[C@H](NC(=O)Nc1ccc(OC(F)(F)F)cc1)C(=O)O	.	?	55*	5	61	48	61*	0	102	99	98	102	97
CCC(Oc1ccccc1)C(=O)N(Cc1ccccc1)c1ccccn1 (centres undefined)	24	90	97	10	93	100	.	.	.	.	.	.	.
COc1ccccc1NS(=O)(=O)c1cc(NC(=O)c2cnccn2)ccc1N1CCOCC1	.	?	101	3	94	98	.	.	.	.	.	.	.
Cc1ccc(/C=N/n2c(-c3ccncc3)n[nH]c2=S)cc1	11	58	51*	3	63	-29	63*	2	108	123	109	112	98
COC(=O)c1cc(NC(=O)c2ccccc2)c(=O)oc1/C=C/Nc1ccc(Oc2ccccc2)cc1	161*	211*[activator]	114	80*	215*[activator]	205*[activator]	.	-1	125*[activator]	399*[activator]	260*[activator]	284*[activator]	420*[activator]
COCCNC(=O)C(C(=O)c1ccc(F)cc1)n1cc(C)ccc1=O (centres undefined)	18	88	96	9	95	97	.	.	.	.	.	.	.
COCCCNC(=O)c1ccc(CS(=O)(=O)c2ccc(OC)cc2)o1	14	101	102	24	100	101	.	.	.	.	.	.	.
Cc1cc(=O)oc2c(CN(CC(C)C)CC(C)C)c(O)ccc12	12	115	144*[activator]	4	119	249	119*	i	99	103	100	101	99
Cc1ccc(N2CN=c3s/c(=C\c4ccccn4)c(=O)n3C2)cc1	23	48*	60*	18	51	53	51*	-1	97	92	95	95	110
O=C(O)CCCC(=O)Nc1cccc2cccnc12	20	151*[activator]	88	89*	107	71	107*	1	96	95	99	98	93
O=C1NCCN(Cc2ccoc2)C1CC(=O)N(CCO)Cc1ccccc1 (centres undefined)	11	98	100	10	98	99	.	.	.	.	.	.	.
Cc1c(Br)c(C(F)(F)F)nn1CC(=O)NCc1ccccc1	19	110	127	13	109	203*[activator]	109*	-1	102	101	102	102	90
Cc1nnc(N(Cc2ccco2)C(=O)c2cccc(C#N)c2)s1	32	100	103	21	101	104	.	.	.	.	.	.	.
Cc1ccc(-c2nn3c(C)nnc3c3ccccc23)cc1S(=O)(=O)NC(C)(C)CO	10	104	104	11	103	109	.	.	.	.	.	.	.
COc1ccc(C(F)(F)F)cc1NC(=O)c1nc2nc(C)cc(C(F)F)n2n1	31	33*	30*	1	38*	5	.	i	99	106	101	103	101
Cn1nc(C(F)(F)F)c2cc(C(=O)Nc3ccc(C(F)(F)F)cc3)sc21	.	?	103	7	102	103	.	.	.	.	.	.	.
COc1ccc2cc(CCNC(=O)C3CCCC3)c(=O)[nH]c2c1	25	109	147*[activator]	4	111	228	111*	0	105	101	107	104	110
O=C(Nc1ccccc1)N1CCCN(c2ccc(C(F)(F)F)cc2[N+](=O)[O-])CC1	.	?	41*	1	23*	21*	.	-2	102	101	99	103	106
COCCNC(=O)c1ccc(C(=O)NCCOC)s1	36	.	.	.	233*[activator]	.	.	3	100	98	99	99	90
Cc1ccc(C(=O)COC(=O)CCC(=O)Nc2ccccc2Cl)cc1[N+](=O)[O-]	13	100	114	7	101	127	.	.	.	.	.	.	.
COc1ccc(C(=O)NC(=S)Nc2ccc3oc(=O)ccc3c2)cc1OC	18	116	138	4	121	243*[activator]	121*	-2	106	108	107	108	106
CN(C)c1ncc(C2=C(Cl)C(=O)C(N3CCCC3)=C(Cl)C2=O)s1	3	41*	47*	1	67	30	67*	-4	41*	22*	35*	72*	-9.7*
CCCSc1nnc(NC(=O)Nc2ccccc2OC)s1	.	?	113	25	134	132	.	.	.	.	.	.	.
CC(C)CNC(=O)c1ccc(COc2ccc(Cl)cc2Cl)o1	21	49*	60*	2	52	45	52*	-2	100	96	99	98	108
